# The supplement of paper PMC3334620
# Whole data set: some 33,000 sequences, median “E-score (-0.5 to 0.5)” near -0.012, cut for the highest 2% near 0.29. The full list was thinned out, with the highest values kept by preference.
# Target: T1, Ybr033w (UniProt P38073)
# T1 sequence: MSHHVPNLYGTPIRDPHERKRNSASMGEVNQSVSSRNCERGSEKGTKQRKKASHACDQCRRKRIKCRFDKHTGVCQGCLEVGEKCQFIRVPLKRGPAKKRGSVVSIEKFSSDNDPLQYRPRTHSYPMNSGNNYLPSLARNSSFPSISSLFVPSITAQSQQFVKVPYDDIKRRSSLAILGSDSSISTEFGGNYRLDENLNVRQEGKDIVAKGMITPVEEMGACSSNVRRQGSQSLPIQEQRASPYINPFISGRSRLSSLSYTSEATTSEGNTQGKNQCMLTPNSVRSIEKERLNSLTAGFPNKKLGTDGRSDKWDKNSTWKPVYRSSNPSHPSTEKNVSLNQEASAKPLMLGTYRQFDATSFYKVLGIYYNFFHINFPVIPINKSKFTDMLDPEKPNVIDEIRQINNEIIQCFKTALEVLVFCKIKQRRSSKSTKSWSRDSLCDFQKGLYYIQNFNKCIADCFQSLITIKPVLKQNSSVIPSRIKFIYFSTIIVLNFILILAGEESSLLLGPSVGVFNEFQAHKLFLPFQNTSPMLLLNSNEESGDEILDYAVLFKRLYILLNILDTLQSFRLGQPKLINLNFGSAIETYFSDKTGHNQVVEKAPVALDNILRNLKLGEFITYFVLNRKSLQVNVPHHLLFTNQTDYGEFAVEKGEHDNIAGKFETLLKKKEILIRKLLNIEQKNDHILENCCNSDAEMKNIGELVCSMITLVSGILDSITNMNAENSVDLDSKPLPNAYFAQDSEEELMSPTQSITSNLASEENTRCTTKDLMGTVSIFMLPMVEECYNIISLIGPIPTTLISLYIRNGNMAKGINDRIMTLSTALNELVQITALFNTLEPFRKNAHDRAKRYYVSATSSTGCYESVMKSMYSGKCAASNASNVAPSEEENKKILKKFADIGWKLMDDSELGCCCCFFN
# Experiment: PBM E-score (8-mer binding enrichment) (E-score (-0.5 to 0.5)); higher = stronger / more preferred TF binding
# Conditions: protein concentration: 200 nM; construct: GST-full length
# Summary of the method: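 Bound GST-tagged yeast transcription factors, applied at about 100-200 nM to double-stranded universal all-10-mer Agilent arrays, were detected with fluorescent anti-GST. Scans were normalised with masliner. A modified Wilcoxon-Mann-Whitney statistic, the E-score, was assigned to each ungapped eight-base word pooled with its reverse complement by the Universal PBM Analysis Suite.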
row,Sequence,PBM E-score
1,CTTTTCGC,0.241
2,ACATGATC,0.122
3,GACTCTAC,-0.261
4,ATTAAATC,0.213
5,ATCTATTC,0.132
6,CATCTTCC,0.0897
7,GATCAAGA,0.0926
8,ATTATATG,0.289
9,ATGATCCA,0.162
10,GGATAACA,0.0661
11,AAAATAAA,0.319
12,GATCTTCA,0.0894
13,GAGAACTA,0.101
14,AAACGCAG,-0.0761
15,CTTTATTC,0.192
16,AGTTGGAA,0.124
17,CGGTATGA,0.0788
18,GTAATCTA,0.207
19,CGAGGTAA,-0.0143
20,CAGATATA,0.175
21,GAATAATA,0.395
22,GGATAGTA,0.206
23,ATACGTAT,0.207
24,ATTTAATG,0.244
25,CTGGATAC,-0.107

row,Sequence,PBM E-score
1,ACAAAGAC,0.0319
2,GTCGCGAC,0.234
3,AACGATGA,0.0671
4,AAGGATTG,0.126
5,ATGGCCTG,-0.16
6,ATTTTTTG,0.274
7,GGAGAGAC,-0.0678
8,ACTATATG,0.256
9,TGTGGAAA,0.291
10,AAAATATG,0.299
11,CCTTGTTC,-0.124
12,GTTTAATA,0.264
13,AGCTGAAT,0.135
14,ATAGGTGG,-0.108
15,TAGATTAA,0.312
16,CGAATAAA,0.145
17,CATTACAA,0.19
18,AGGAATCG,0.116
19,GGATCTAA,-0.0711
20,AAGCGCAT,-0.0621
21,ATACAAAA,0.311
22,CGAAATAA,0.264
23,ACTCAACA,0.146
24,ATTAACTA,0.181
25,CATTACTC,0.11

row,Sequence,PBM E-score
1,ATAATTCA,0.241
2,AAATGATG,0.248
3,TACCTTGA,0.0473
4,CCATATTA,0.146
5,CTATCAGA,-0.0376
6,GTGGAAGA,0.137
7,ACACCGAT,-0.185
8,GAATTATA,0.307
9,AGAAAGTC,0.173
10,CCTTAGCG,-0.178
11,ATAATTTC,0.314
12,ACATCGCT,-0.101
13,TATACTGA,0.351
14,AAATAATC,0.341
15,AATAGTGT,0.289
16,GCATCACA,0.215
17,AAGATATA,0.323
18,CCAAGAAA,0.167
19,AAAATAAT,0.319
20,GACGTCAA,-0.013
21,AAAAAAAA,0.353
22,AAATATAA,0.305
23,GCAATATA,0.123
24,GAGTTAAA,0.0599
25,ATTCGGAA,0.269

row,Sequence,PBM E-score
1,GACAGAGA,-0.066
2,CAGGAGGC,-0.202
3,ATTATCGG,0.0549
4,ATCAATTG,0.252
5,AACCTCGG,0.0447
6,AGATAATC,0.306
7,TAATAGTA,0.297
8,CCGAATAC,0.105
9,GACCTATA,0.189
10,ACGATACA,0.0132
11,GATAATTA,0.361
12,AACTTATG,0.223
13,GAGTATCA,0.0233
14,AAAGTCGG,-0.122
15,TATTGCAA,0.246
16,AGTTTATG,0.2
17,CTTTTGGC,-0.0369
18,TCATCGGA,0.109
19,AATAGTGC,0.123
20,CAGGAACA,0.401
21,GCAGCGTA,-0.106
22,ATTAAGCC,0.0562
23,ACCATCTC,-0.0025
24,AATCAAAA,0.225
25,ACAATACT,0.219

row,Sequence,PBM E-score
1,TACGACTA,0.0548
2,ACGGGTGG,-0.171
3,CAAGGTCG,-0.0398
4,AGGAAAAC,0.12
5,CGATGAAC,-0.00159
6,ATAATGAG,0.0777
7,AACTTGAT,0.333
8,AGTATATA,0.389
9,ATATTATA,0.227
10,AGCTAAGG,-0.119
11,CAAGGAAA,0.162
12,ATAACAAT,0.165
13,AATTTACC,0.103
14,ATATAAAG,0.211
15,CCCCTTTC,-0.262
16,GTTATGGA,0.108
17,AACTATAG,0.104
18,TACTTATA,0.12
19,CGCGATCA,0.0933
20,ATTTATTC,0.361
21,AAAATTTC,0.132
22,ATAAAAGG,-0.0365
23,GACACATC,-0.11
24,ATGTTCCA,0.332
25,CGAGGCAC,-0.109

row,Sequence,PBM E-score
1,GATCAATC,0.184
2,GATTTTCA,0.205
3,ATTACTCC,0.23
4,CGAGGGAA,-0.0841
5,ATAATAAG,0.18
6,CTGGAAAA,0.377
7,ACGGGCAT,-0.108
8,GCTTATAA,0.147
9,AACTTCCC,0.00652
10,ATAAATAA,0.38
11,GATGTTCA,-0.079
12,AGTGGTCG,-0.159
13,ATTCCGGG,0.188
14,ACTATTTA,0.235
15,ATTAAATA,0.33
16,CGGTGCGC,-0.156
17,CCTGCCAG,-0.2
18,AGACTTTG,-0.0453
19,TTTAAAAA,0.149
20,TAGCGTGA,0.00864
21,ACCTATGC,-0.0454
22,AGAAATAA,0.36
23,CAATATTA,0.27
24,AAATACTG,0.172
25,CCGCGTGC,-0.231

row,Sequence,PBM E-score
1,TGGAAAAA,0.458
2,AATATCAG,0.299
3,CCGCTGCC,-0.418
4,TAAATTGA,0.265
5,AAATTACT,0.333
6,ACCAGGTA,-0.225
7,ATACAAAC,0.306
8,ACCGGTCA,-0.2
9,ACCATCTA,0.0217
10,GATTGTAC,0.0766
11,GGACAGAC,-0.174
12,ATTATGTG,0.11
13,AAATAGAT,0.289
14,TGGAAACA,-0.0929
15,AAACCATG,0.0309
16,AGAGGTGG,-0.156
17,AGGATTTA,0.228
18,AGAACAAT,0.209
19,GTCTATCA,0.0657
20,AACAAACA,0.193
21,ACAGGTAC,-0.0953
22,GAATTGAC,0.00537
23,AAAAAGTA,0.283
24,CAGCAGAC,-0.106
25,CGGGAAAA,0.298

row,Sequence,PBM E-score
1,CACGGTTC,-0.265
2,GTAATAAA,0.198
3,AAGTTAAG,-0.149
4,GCTAGTAA,-0.014
5,TCCCTACA,-0.0308
6,AATACTCC,0.0328
7,AAAAGTAA,0.314
8,AATCATCA,0.17
9,CGAAAATA,0.23
10,ACGGTAGC,-0.123
11,ATTACTCG,0.132
12,ATTAATGG,0.289
13,CTAATATC,0.196
14,AGTGCTAC,-0.0555
15,ACTGTGCA,0.031
16,GGACCAGA,-0.0563
17,AGTTTTCC,0.216
18,CGATTATC,0.07
19,AAATCGGC,-0.158
20,CTTGCTGA,0.0188
21,CCGAATAA,0.293
22,CAAAAAAA,0.293
23,ATACCATA,0.297
24,CGCGAGCA,-0.12
25,ACAAGTAT,0.249

row,Sequence,PBM E-score
1,CGTCTGTA,-0.11
2,CGTCCCTC,-0.217
3,AGTGGTAG,0.0179
4,CTTGAATA,0.155
5,AATTATTA,0.359
6,ATGAACAT,0.217
7,CTGGAACC,-0.209
8,ACTTATGA,0.171
9,ACAATGCC,-0.0228
10,AAACTTAC,0.168
11,CTAATTAC,0.131
12,AATAATTC,0.386
13,ATGGAAAT,0.175
14,ATATTTAG,0.321
15,GTATAAAA,0.289
16,ATCTTTAA,0.299
17,GACATTTA,-0.045
18,CCCGGAAA,0.192
19,CATTAATA,0.321
20,CAATTGCC,0.0461
21,GATTAAAC,0.17
22,AACTTAAA,0.237
23,CCGACCAA,-0.0529
